Results on 14 compounds are retold here after PubChem BioAssay.

Test [1] in a line: inhibitors of TNFa-induced NFkB p65 translocation, primary screen, imaging, HUVEC, MLSMR starter and 10KST1 sets (AID 438;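 active means inhibition above 20% together with a positive visual image hit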;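 further: compound added about 3h40 before a 20 min TNFalpha stimulation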;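 on inhibition: signal is the nuclear over cytoplasmic p65 intensity ratio per well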). Particulars: HUVEC TNFa-induced p65 nuclear translocation; cell count: measured here: nuclei count (cytotoxicity indicator), at 2.08 µM; inhibition: at 2 µM, stronger effect = higher value, 0% TNFa-plus-vehicle, 100% no-TNFa wells.
The nature of test [2]: inhibitors of mutant huntingtin aggregation, primary screen, imaging, exon1htt(103Q)mCFP cells, high-content imaging (AID 483;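 active means visual image review flags a hit and inhibition of aggregation exceeds 20%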;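 further: compound exposure lasted 3 days before fixation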;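 on nuclei count: percent of the per-plate median nuclei count of sample wells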). Particulars: exon1htt(103Q)mCFP cell line, aggregate imaging, at 2 µM; inhibition of aggregation: stronger effect = higher value; nuclei count: measured here: cell count, toxicity.
The nature of test [3]: inhibitors of E-selectin induction by TNFa, primary screen, imaging, HUVEC, immunofluorescence, MLSMR starter and 10KST1 sets (AID 487;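 active means visually confirmed hit in the image check and inhibition above 20%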;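 on inhibition: signal is fraction of cell area covered by stained E-selectin grains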;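 on nuclei count: 100% = median nuclei count of all wells on the same plate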). Particulars: HUVEC TNFalpha-induced E-selectin immunofluorescence imaging, at 2 µM; inhibition: stronger effect = higher value; nuclei count: measured here: cell number, toxicity.
Test [4] addresses Voltage-gated potassium channel subunit beta-2 (Rattus norvegicus) (UniProt P62483). The test is described as follows: KvBeta enzyme negative modulators, primary screen, biochemical, NADPH fluorescence (AID 622;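 active means fluorescence slope higher than the sample average by over 3 SD, cut at about -0.22 in these data, passing the limit was not always enough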;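 further: slope of raw intensity against log time taken from 70 to 1610 s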). Particulars: recombinant KvBeta, 4-cyanobenzaldehyde reduction, at 10 µM, stronger effect = higher value.
The target is the same in test [5]. The test is described as follows: KvBeta positive modulators, primary screen, biochemical, NADPH fluorescence (AID 623;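 active means NADPH fluorescence slope more negative than the mean of all samples by about 3 SD, 99.7% confidence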;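 further: fluorescence intensity change per second fitted from 20 to 320 s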). The settings on record: Recombinant KvBeta, NADPH fluorescence decrease slope, 10 min; at 10 µM; stronger effect = lower value.
In test [6] the target is Alpha-2C adrenergic receptor (Homo sapiens) (UniProt P18825). The test is described as follows: modulators of alpha2C/GIRK thallium flux, primary screen, cell-based, HEK293 alpha2C/GIRK1/2 (AID 624).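 Further: slope of fluorescence ratio to pre-addition baseline per second over 15 to 24 s.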 The settings on record: thallium flux BTC fluorescence, at 10 µM, actives lie on both sides.
Sequence of Alpha-2C adrenergic receptor (Homo sapiens) (P18825 whole entry, looked up): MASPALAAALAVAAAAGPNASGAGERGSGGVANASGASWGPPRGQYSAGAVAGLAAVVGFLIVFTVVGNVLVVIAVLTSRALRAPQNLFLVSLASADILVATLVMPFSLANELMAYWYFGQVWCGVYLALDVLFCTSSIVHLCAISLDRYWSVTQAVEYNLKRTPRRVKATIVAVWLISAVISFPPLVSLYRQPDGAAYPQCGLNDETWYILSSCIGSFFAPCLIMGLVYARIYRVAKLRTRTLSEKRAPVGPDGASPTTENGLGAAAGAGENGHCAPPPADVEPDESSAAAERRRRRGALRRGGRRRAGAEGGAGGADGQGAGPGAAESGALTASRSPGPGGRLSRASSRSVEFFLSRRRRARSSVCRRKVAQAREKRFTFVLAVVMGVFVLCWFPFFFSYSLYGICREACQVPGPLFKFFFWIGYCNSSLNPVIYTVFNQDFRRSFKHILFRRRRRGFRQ
A short description of test [7]: inhibitors of Sendai virus-induced IRF3 signaling, primary screen, TLR/RLR signaling modifier project, cell-based, Sendai virus stimulus, luciferase, 10K MLSCN set (AID 602276;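 active means inhibition at or above 50% at 10 µM; inactive means inhibition below 50%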;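 further: firefly luciferase from ISG56 promoter only with Renilla not read in this screen; 0% = Sendai virus plus DMSO and 100% = medium plus DMSO without virus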). Particulars: HEK293 RL24 IRF3 luciferase reporter, at 10 µM, stronger effect = higher value. (A reporter such as luciferase makes a cellular process visible.)
Test [8] is described as follows: inhibitors of poly I:C-induced TLR3 signaling, primary screen, cell-based, poly I:C stimulus, luciferase, 10K MLSCN set (AID 602277;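 active means inhibition of the reporter signal at or above 50%; inactive means inhibition below 50%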). Particulars: HEK293-TLR3 RL24 IRF3 luciferase reporter, at 10 µM, stronger effect = higher value.

Activity calls are given as the source filed them.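 How the source made its calls, unless noted: active means fluorescence slope after compound addition differing from the mean of all screened samples at 99.7% confidence, in either direction; inactive means the rest.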

Sequence of Voltage-gated potassium channel subunit beta-2 (Rattus norvegicus) (P62483 whole entry, looked up): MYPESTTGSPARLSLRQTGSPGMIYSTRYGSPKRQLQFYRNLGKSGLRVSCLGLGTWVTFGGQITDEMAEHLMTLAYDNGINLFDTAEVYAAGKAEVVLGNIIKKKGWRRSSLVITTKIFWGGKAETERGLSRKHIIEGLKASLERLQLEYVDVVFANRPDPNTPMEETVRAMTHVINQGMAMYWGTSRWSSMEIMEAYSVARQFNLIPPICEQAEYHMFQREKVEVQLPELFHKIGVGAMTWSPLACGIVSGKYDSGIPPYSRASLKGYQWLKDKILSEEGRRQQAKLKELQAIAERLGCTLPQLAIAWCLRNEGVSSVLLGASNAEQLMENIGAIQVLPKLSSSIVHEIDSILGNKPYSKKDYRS

One may read the inhibition as the change of the read-out against control, counted positive when it falls. Regarding `CC1(C)CC(=O)C(C=NCC2CCNCC2)=C(O)C1`, in test [1], the cell count amounted to 249. Besides, the inhibition is -2.1% (inactive) in test [1], -10.9% (inactive) in test [3], 3.67% (inactive) in test [7] and 27.1% (inactive) in test [8]. Moreover, the inhibition of aggregation in test [2] was 6.8% (inactive). In addition, the values for the nuclei count in test [2] and in test [3] were 74.8% and 116%, respectively. In test [4], the fluorescence slope is -0.466 (inactive). Besides, the NADPH fluorescence slope in test [5] was -4.9e-06 (inactive). The slope in test [6] was 0.00268 (inactive).

For the compound `COc1ccc(-n2c(Cc3cccn3C)nnc2SCC(=O)NCC2CCCO2)cc1` (centres undefined), in test [1], the cell count is 846. Also, the inhibition in test [1] was 1.8% (inactive); in test [3] it was -182% (inactive); in test [7], 8.65% (inactive); in test [8] it was 32% (inactive). In addition, the inhibition of aggregation in test [2] was 21.3% (inactive). Moreover, the nuclei count in test [2] is 103%; in test [3], 130%. The fluorescence slope in test [4] is -0.56 (inactive). For the same compound, in test [5], the NADPH fluorescence slope is -3.5e-05 (inactive). Besides, the slope in test [6] was 0.00701 (inactive).

With `COc1cccc(C(=O)NCc2nnc(SCC(=O)Nc3nccs3)n2-c2ccccc2)c1`, in test [1], the cell count worked out at 756. The inhibition was -9.1% (inactive) in test [1], -20.4% (inactive) in test [3], 10.5% (inactive) in test [7] and 35.1% (inactive) in test [8]. Further, the inhibition of aggregation in test [2] was -1.7% (inactive). In addition, the nuclei count in test [2] turned out to be 120%; in test [3] it was 107%. In test [4], the fluorescence slope is -0.626 (inactive). Also, the NADPH fluorescence slope in test [5] is 1.6e-05 (inactive). In addition, the slope in test [6] is 0.0057 (inactive).

Consider `Cc1cnc(NC(=O)CSc2nnc(COc3c(C)cccc3C)o2)s1`, for which the cell count in test [1] is 628. The inhibition is 10.9% (inactive) in test [1], -22.4% (inactive) in test [3], 12.1% (inactive) in test [7] and 39% (inactive) in test [8]. Further, in test [2], the inhibition of aggregation was -2.5% (inactive). In addition, the nuclei count in test [2] worked out at 103%; in test [3], 121%. Further, the fluorescence slope in test [4] was -0.537 (inactive). Besides, the NADPH fluorescence slope in test [5] was -4.4e-05 (inactive). Moreover, the slope in test [6] is 0.00686 (inactive).

As to `CC(=O)c1ccccc1OCCn1nnc(-c2ccc(C)cc2)n1`, the cell count in test [1] was found to be 556. Also, the inhibition in test [1] is -13.7% (inactive); in test [3] it was -24.2% (inactive); in test [7] it was 12.9% (inactive); in test [8] it was 14% (inactive). In test [2], the inhibition of aggregation is -20.1% (inactive). The nuclei count is 106% in test [2] and 109% in test [3]. For the same compound, the fluorescence slope in test [4] was -0.487 (inactive). For the same compound, the NADPH fluorescence slope in test [5] was -5.6e-05 (inactive). Moreover, the slope in test [6] was 0.0055 (inactive).

For the compound `COc1ccc(-n2nnnc2SCC(=O)N2CCOCC2)cc1`, the cell count in test [1] came to 788. The inhibition in test [1] was 2.8% (inactive); in test [3] it was -9.3% (inactive); in test [7] it was 2.03% (inactive); in test [8], -10.7% (inactive). Also, in test [2], the inhibition of aggregation is 9.1% (inactive). The figures for the nuclei count in test [2] and in test [3] were 85.7% and 114%, respectively. For the same compound, the fluorescence slope in test [4] was -0.525 (inactive). For the same compound, in test [5], the NADPH fluorescence slope was -4.9e-05 (inactive). Further, the slope in test [6] was 0.00627 (inactive).

Take `COc1ccc(C2C3=C(OC(C)=O)c4ccccc4C3=Nc3c2c(=O)n(C)c(=O)n3C)cc1` (centres undefined): in test [1], the cell count worked out at 657. Also, the inhibition in test [1] is 0.2% (inactive); in test [3], -72.4% (inactive); in test [7], 12.9% (inactive); in test [8] it was 12.4% (inactive). Further, the inhibition of aggregation in test [2] was -0.9% (inactive). The nuclei count in test [2] was determined as 103%; in test [3], 116%. In test [4], the fluorescence slope was -0.41 (inactive). For the same compound, the NADPH fluorescence slope in test [5] was -3.9e-05 (inactive). The slope in test [6] was 0.00537 (inactive).

On to `CC1(C)CC(=O)CC(=Nc2ccc(C(=O)O)cc2)C1`, for which the cell count in test [1] is 487. Moreover, the inhibition is 4.2% (inactive) in test [1], 2.7% (inactive) in test [3], 6.49% (inactive) in test [7] and 42.2% (inactive) in test [8]. Moreover, the inhibition of aggregation in test [2] was 10.3% (inactive). In addition, the nuclei count turned out to be 89.1% in test [2] and 112% in test [3]. The fluorescence slope in test [4] is -0.497 (inactive). In addition, in test [5], the NADPH fluorescence slope is -5.1e-05 (inactive). Besides, the slope in test [6] is 0.0073 (inactive).

In the case of `Cc1ccc2nc(-c3ccc4c(c3)OCCO4)cc(C(=O)O)c2c1`, the cell count in test [1] worked out at 337. Moreover, the inhibition in test [1] is -10.3% (inactive); in test [3], 30.4% (inactive); in test [7] it was -13.7% (inactive); in test [8] it was 98.1% (active). Besides, in test [2], the inhibition of aggregation was -4.5% (inactive). In addition, the nuclei count in test [2] was 111%; in test [3], 89.9%. For the same compound, the fluorescence slope in test [4] was -0.299 (inactive). Also, the NADPH fluorescence slope in test [5] is -4e-05 (inactive). Also, the slope in test [6] was 0.00454 (inactive).

As to `O=C(CN1C(=O)CSC1=O)N1CCc2ccccc2C1`, in test [1], the cell count was found to be 324. Moreover, the inhibition in test [1] was 4.8% (inactive); in test [3], 0.8% (inactive); in test [7], 6.34% (inactive); in test [8], 31% (inactive). Further, the inhibition of aggregation in test [2] was 14% (inactive). In addition, the nuclei count in test [2] was found to be 101%; in test [3], 107%. In addition, in test [4], the fluorescence slope is -0.423 (inactive). Also, in test [5], the NADPH fluorescence slope is -5.1e-05 (inactive). The slope in test [6] is 0.00367 (inactive).

Take `O=C(NC1CCCCC1)n1c(=O)oc2ccc(Cl)cc21`: the cell count in test [1] stood at 666. Also, the inhibition in test [1] is 13.9% (inactive); in test [3], 23.4% (inactive); in test [7], -1.88% (inactive); in test [8], -13.8% (inactive). Besides, in test [2], the inhibition of aggregation was -4.2% (inactive). The nuclei count in test [2] was 103%; in test [3], 107%. In addition, the fluorescence slope in test [4] is -0.622 (inactive). Further, the NADPH fluorescence slope in test [5] is -3.6e-05 (inactive). Moreover, in test [6], the slope is 0.00609 (inactive).

On to `CCc1nc(N)c(C#N)c(-c2ccc(OC)c(OC)c2)c1C`, for which the cell count in test [1] was 628. Besides, the inhibition in test [1] is -4.4% (inactive); in test [3], -37% (inactive); in test [7], 16.9% (inactive); in test [8], 21.8% (inactive). In test [2], the inhibition of aggregation was -13.8% (inactive). For the same compound, the nuclei count worked out at 98.5% in test [2] and 111% in test [3]. Moreover, in test [4], the fluorescence slope is -0.384 (inactive). Also, the NADPH fluorescence slope in test [5] was 1e-05 (inactive). Further, in test [6], the slope is 0.00633 (inactive).

In the case of `Cc1ccc(-c2nc3cnccn3c2Nc2ccc3c(c2)OCO3)o1`, the cell count in test [1] amounted to 913. Further, the inhibition in test [1] is 2.3% (inactive); in test [3] it was -109% (inactive); in test [7] it was 5.62% (inactive); in test [8], 34.7% (inactive). For the same compound, the inhibition of aggregation in test [2] is 2.9% (inactive). Moreover, the nuclei count was found to be 130% in test [2] and 114% in test [3]. Also, the fluorescence slope in test [4] is -0.483 (inactive). For the same compound, the NADPH fluorescence slope in test [5] is -6.6e-05 (inactive). Besides, the slope in test [6] was 0.00517 (inactive).

For `Cn1c(=O)cc(NCCc2ccccc2)[nH]c1=O`, the cell count in test [1] is 304. The inhibition in test [1] is 3.4% (inactive); in test [3], -199% (inactive); in test [7] it was 7.54% (inactive); in test [8] it was 27.3% (inactive). For the same compound, in test [2], the inhibition of aggregation was -8% (inactive). For the same compound, the nuclei count in test [2] is 116%; in test [3], 156%. Further, in test [4], the fluorescence slope is -0.43 (inactive). In addition, the NADPH fluorescence slope in test [5] was -0.0001 (inactive). Besides, in test [6], the slope was 0.00647 (inactive).
